The list is not random: actives were taken first. Their share in the collection is about 6.9%.
Cy5 interf NS3h: counter-screen for HCV NS3 helicase inhibitors: fluorescence interference. AID 720488. fluorescence interference ratio at 100 µM. 6% of 16,000 active. Cy5-dT15 DNA with NS3h; actives lie on both sides; signal over control mean, under 1 quenches;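 active = compound fluorescence over control fluorescence at most 0.8, a quencher, or at least a set upper limit, an enhancer; inactive = ratio between 0.8 and the set upper limit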
NS3h inh CB: hepatitis C NS3 helicase inhibition, primary screen | 1.6% of 16,000 active | NS3h Cy5-dT15 DNA binding, fluorescence polarization | AID 687043 | inhibition, % at 100 µM;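 active = inhibition above the average over every tested compound plus 3 SD, cut at about 40% in these data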
The depositor's hits bear a star.

SMILES | Cy5 interf NS3h | NS3h inh CB
O=c1oc(-c2ccccc2Cl)nc2ccc(-c3ccc4nc(-c5ccccc5Cl)oc(=O)c4c3)cc12 | 0.69* | 1
Cc1cccc(C(=O)Nc2cc(Cl)cc(Cl)c2)c1 | 0.96 | -8
CCOc1ccc(N2C(=O)NC(=O)/C(=C/C=C/c3ccco3)C2=O)cc1 | 1 | 33
Cc1cccc(NCCC(=O)c2cccs2)c1C | 0.78* | 7
COc1ccc(C(=O)N/C(=C\c2ccc(-c3cccc([N+](=O)[O-])c3)o2)C(=O)NCc2ccncc2)cc1 | 0.97 | 16
COc1cc(/C=C2\SC(=S)NC2=O)cc(Br)c1OC | 0.97 | 2
Cc1ccc(CSc2nnc(-c3cccc(F)c3)n2-c2ccccc2)cc1 | 0.88 | 4
COc1cc(NC(=O)c2cc(-c3ccccc3)nc3ccccc23)c(OC)cc1Cl | 1 | -4
COC(=O)c1c(C)oc2cc(Br)c(OCc3ccc([N+](=O)[O-])cc3)cc12 | 1 | -4
Cc1cccn2c(=O)c(/C=C3\SC(=S)NC3=O)c(NCCCn3ccnc3)nc12 | 0.81 | 8
COC(=O)c1cc(NC(=O)c2cccc(OCc3ccccc3)c2)cc(C(=O)OC)c1 | 1.2* | 3
CS(=O)(=O)N1CCN(Cc2ccc(Cl)cc2)CC1 | 1.1 | -14
CCOC(=O)c1c(-c2ccccc2)csc1-n1c(C)ccc1C | 1 | 2
CCC1=NN2C(=N)/C(=C/c3ccc(-c4ccc([N+](=O)[O-])cc4OC)o3)C(=O)N=C2S1 | 1.2* | 9
Cc1ccc(-c2[nH]n3c(=O)cc(-c4ccc([N+](=O)[O-])cc4)nc3c2C)cc1 | 0.79* | -6
CC(C(=O)Nc1ccc(-c2nc3ccccc3s2)c(O)c1)(c1ccccc1)c1ccccc1 | 1.1 | 12
CCCCCCN1C(=O)C(=O)C(=C(O)c2ccccc2)C1c1cccc(OC)c1 (stereo unspecified) | 0.98 | -1
O=C(N/N=C\c1ccccc1F)/C(=C\c1ccc2c(c1)OCO2)NC(=O)c1ccccc1 | 1.1 | 20
COC(=O)c1cc(N2C(=O)C3C4C=CC(C5CC45)C3C2=O)ccc1Cl (stereo unspecified) | 0.69* | 8
Cc1c(Cl)c(C(F)(F)F)nn1CC(=O)NCc1ccc(Cl)cc1 | 0.98 | 2
CC(=O)C(C(C)=O)C1=CC(=O)C(=O)c2ccccc21 | 0.53* | 6
O=C(NC(=S)Nc1ccc2oc(-c3cccc4c(Br)cccc34)nc2c1)c1ccco1 | 0.99 | -4
O=C(/C=C/c1ccc(-c2ccccc2[N+](=O)[O-])o1)Nc1ccc(N2CCOCC2)cc1 | 0.96 | 17
O=C(CN(c1cccc(Br)c1)S(=O)(=O)c1ccccc1)Nc1ccc(Cl)cc1 | 0.94 | 7
CC1CCN(Cc2c(O)ccc3ccccc23)CC1 | 1 | 0
SMILES | Cy5 interf NS3h | NS3h inh CB
Cc1ccc(C2CC(C(F)(F)F)n3ncc(C(=O)N4CCN(c5ccc(F)cc5)CC4)c3N2)cc1 (stereo unspecified) | 0.63* | 3
COc1ccc(O)c(-c2cc(-c3ccccc3C)[nH]n2)c1 | 0.9 | 26
CC(C)(C)OC(=O)N1N=C(c2ccc(Br)cc2)CC1(O)C(F)(F)F (stereo unspecified) | 1 | -2
O=C(NOC(=O)c1ccc(Cl)cc1Cl)c1ccc(Cl)cc1 | 1 | 6
COC(=O)c1nnn(-c2cc3nccnc3cc2F)c1C(=O)OC | 0.72* | 6
COC(=O)c1ccc(-c2ccc(/C=C3/SC(=S)N(C)C3=O)o2)cc1 | 0.88 | -7
O=C(Nc1nc2ccccc2s1)c1ccc(-c2ccccc2)cc1 | 0.53* | 35
O=C(CN(Cc1ccccc1)S(=O)(=O)c1ccc(Br)cc1)NCc1ccccn1 | 0.95 | 17
COc1ccc(OC)c(CN2CCN(Cc3ccccc3C)CC2)c1 | 1.1 | -8
Nc1ccc(C(=O)c2ccc(N)c(N)c2)cc1N | 1.1 | 5
CCN1C(=O)/C(=C\c2cccc(C(F)(F)F)c2)SC1=S | 0.71* | 10
COC(=O)C1=C(C)N(c2ccc(Br)cc2)/C(=C\c2ccc(OCC(=O)Nc3ccccc3OC)cc2)C1=O | 1.1 | -9
O=C(Nc1ccc(Br)cn1)c1cc2n(n1)C(C(F)(F)F)CC(c1ccccc1)N2 (stereo unspecified) | 0.7* | 24
O=C(Nc1cccc(F)c1)c1ccc([N+](=O)[O-])cc1 | 0.99 | 16
O=C(Nc1ccc(Cl)c(Cl)c1)c1nn2c(c1Br)NC(c1cccs1)CC2C(F)(F)F (stereo unspecified) | 1 | 12
Clc1ccccc1-c1nc(-c2cccnc2)no1 | 1.2* | -16

Bioassay records: PubChem BioAssay, Milwaukee Institute for Drug Discovery
